Test results taken from PubChem BioAssay (Tox21).
Inconclusive results are not listed. Activity calls are given as the source filed them. Unless noted, the call rests on the fitted dose curve; in most records, active means well fitted curve in the direction sought with a large enough effect in the repeat runs; inconclusive means weak or mixed curves; inactive means no such curve, though single readings can be large; an effect the other way counts as inactive or inconclusive.

Tests used:
[1] = qHTS assay to identify small molecule agonists of the estrogen receptor alpha (ER-alpha) signaling pathway in the presence of an antagonist - cell viability counter screen (AID 1259386);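 further: cells exposed to compounds for 22 h at 37 °C before the viability read; nearly all actives have a fitted effect of over 30% in size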; further: potency means the concentration at half of the fitted maximal effect
Summary of the method: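 In this counter screen, compound effects on VM7Luc4E2 viability were tested in the presence of the antagonist ICI-182,780 at 10.0nM final. Compounds were dosed at 15 concentrations, exposure lasted 22hr, and the CellTiter-Fluor signal was read.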

[2] = molecular target: Progesterone receptor (Homo sapiens) (UniProt P06401); test: qHTS assay to identify small molecule antagonists of the progesterone receptor (PR) signaling pathway (AID 1346795; active means well fitted inhibition curve with a large enough effect in the signal ratio in the repeat runs, not every such curve was filed as active; the % refers to the signal ratio; further: potency means the concentration at half of the fitted maximal effect)
Summary of the method: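 PR-UAS-bla HEK293T cells carrying a UAS-driven beta-lactamase reporter were plated in medium with 2% charcoal-stripped FBS and rested 6 hr at 37C. Compounds were added with 1 nM R5020 (final) for 16 hr, then FRET substrate loaded 2 hr at room temperature.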

[3] = qHTS assay to identify small molecule antagonists of the progesterone receptor (PR) signaling pathway - cell viability counter screen (AID 1346798); further: nearly all actives have a fitted effect of over 50% in size; further: potency means the concentration at half of the fitted maximal effect
Summary of the method: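 PR-UAS-bla HEK293T cells in medium with 2% charcoal-stripped FBS were treated with compounds plus R5020 for 16 hr at 37C. Cell viability was then read by CellTiter-Glo luminescence after 30 min at room temperature in the same wells.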

[4] = qHTS assay to identify small molecule antagonists of the TGF-beta/Smad signaling pathway - cell viability counter screen (AID 1346824); further: nearly all actives have a fitted effect of over 50% in size; further: potency means the concentration at half of the fitted maximal effect
Summary of the method: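 Cytotoxicity counter-screen run in the same wells as the beta-lactamase Smad reporter read: CellTiter-Glo luminescence after 30 min at room temperature. HEK 293T SBE-bla cells had 5 hr compound exposure at 37 C with TGF-beta1 (0.25 ng/mL stock).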

[5] = qHTS assay to identify small molecule agonists of the TGF-beta/Smad signaling pathway - cell viability counter screen (AID 1346829); further: nearly all actives have a fitted effect of over 45% in size; further: potency means the concentration at half of the fitted maximal effect
Summary of the method: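 CellTiter-Glo luminescence readout; SBE-bla HEK 293T cells, overnight plating, compound 5 hr at 37 C/5% CO2, then bla substrate 2 hr RT, then CellTiter-Glo 30 min RT.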

[6] = molecular target: Thyrotropin-releasing hormone receptor (Homo sapiens) (UniProt P34981); test: qHTS assay to identify small molecule antagonists of the thyrotropin-releasing hormone receptor (TRHR) signaling pathway (AID 1346877; active means well fitted inhibition curve with a large enough effect in the repeat runs, not every such curve was filed as active; further: series mostly up to about 51 µM)
Summary of the method: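 Kinetic fluorescence (3 min, 1 s resolution) following stimulation with TRH at 1 nM final; HEK293 cells bearing human TRHR; 5 min compound preincubation at RT; concentration-response over 15 points, triplicates.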

[7] = molecular target: Thyrotropin-releasing hormone receptor (Homo sapiens) (UniProt P34981); test: qHTS assay to identify small molecule agonists of the thyrotropin-releasing hormone receptor (TRHR) signaling pathway (AID 1346891; calls by dose curve; further: series mostly up to about 58 µM)
Summary of the method: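 TRHR-expressing HEK293 cells were plated 18 h at 37 °C/5% CO2, loaded with calcium dye 2 h at 37 °C, then given compound in DMSO; fluorescence was read kinetically for 3 min at 1 s intervals.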

[8] = Human pregnane X receptor (PXR) small molecule agonists, qHTS cell viability counter screen (AID 1346977); further: nearly all actives have a fitted effect of over 50% in size; further: potency means the concentration at half of the fitted maximal effect
Summary of the method: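 PXR-Luc HepG2 cells in medium with 5% charcoal-stripped FBS were pre-incubated 5hr, then exposed to compounds for 24hr at 37C. Viability was read in the same wells by CellTiter-Fluor fluorescence, reagent added after 23hr with a 1hr incubation.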

[9] = Caspase-3/7 induction in HepG2 cells by small molecules, qHTS assay (AID 1346978); further: nearly all actives have a fitted effect of over 15% in size; further: potency means the concentration at half of the fitted maximal effect
Summary of the method: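 Caspase-3/7 induction was measured by Caspase-Glo 3/7 luminescence (30 min, room temperature) after a 17 hr compound exposure of wild-type HepG2 cells seeded at 2,000 per well and pre-incubated 5 hr.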

[10] = Caspase-3/7 induction in CHO-K1 cells by small molecules, qHTS cell viability counter screen (AID 1346979); further: nearly all actives have a fitted effect of over 35% in size; further: potency means the concentration at half of the fitted maximal effect
Summary of the method: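 Wild-type CHO-K1 cells were seeded at 1,500 per well, rested 5hr at 37 C, then exposed to compounds in DMSO. After 16hr, CellTiter-Fluor reagent was added and fluorescence read 1hr later as the viability measure.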

[11] = Caspase-3/7 induction in HepG2 cells by small molecules, qHTS cell viability counter screen (AID 1346981); further: nearly all actives have a fitted effect of over 30% in size; further: potency means the concentration at half of the fitted maximal effect
Summary of the method: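 In this quantitative HTS counter screen, compounds delivered in DMSO were left on unmodified HepG2 cells for 16 hr at 37 C. Viability was then determined fluorometrically with CellTiter-Fluor, in parallel with caspase-3/7 induction in the same wells.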

[12] = molecular target: Nuclear receptor subfamily 1 group I member 2 (Homo sapiens) (UniProt O75469); test: Human pregnane X receptor (PXR) small molecule agonists, qHTS assay (AID 1346982); further: nearly all actives have a fitted effect of over 35% in size; further: potency means the concentration at half of the fitted maximal effect
Summary of the method: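 Reporter HepG2 cells expressing PXR-Luc are cultured in charcoal-stripped FBS (5%), treated with compounds for 24 hr at 37 C, and assayed by ONE-Glo luminescence after 30 min at room temperature.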

[13] = molecular target: Cytochrome P450 2D6 (Homo sapiens) (UniProt P10635); test: Cytochrome P450 Family 2 Subfamily D Member 6 (CYP2D6) small molecule antagonists: luciferase reporter qHTS assay (AID 1671196); further: nearly all actives have a fitted effect of over 50% in size; further: potency means the concentration at half of the fitted maximal effect
Summary of the method: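 Test chemicals meet CYP2D6 plus proluciferin substrate (10 min, RT); NADPH regenerating solution then drives turnover for 1 h. Detection reagent halts the reaction; luminescence measured after 20 min.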

[14] = qHTS assay to identify small molecule agonists of the progesterone receptor (PR) signaling pathway - cell viability counter screen (AID 1346799; calls by dose curve; further: nearly all actives have a fitted effect of over 45% in size; further: potency means the concentration at half of the fitted maximal effect)
Summary of the method: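 PR-UAS-bla HEK293T cells, 3,000 per well in medium with 2% charcoal-stripped FBS, were preincubated 6 hr at 37C, then exposed to compounds for 16 hr; viability was read as CellTiter-Glo luminescence after 30 min at room temperature.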

[15] = qHTS assay to identify small molecule agonists of the TGF-beta/Smad signaling pathway (AID 1346859; active means well fitted activation curve with a large enough effect in the signal ratio in the repeat runs, not every such curve was filed as active; the % refers to the signal ratio; further: series mostly up to about 77 µM)
Summary of the method: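 HEK 293T cells stably carrying a beta-lactamase reporter driven by the Smad binding element were seeded overnight, exposed to DMSO-dissolved compounds for 5 hr at 37 C, 5% CO2, then loaded with FRET substrate for 2 hr at room temperature.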

[16] = Caspase-3/7 induction in CHO-K1 cells by small molecules, qHTS assay (AID 1346980); further: nearly all actives have a fitted effect of over 15% in size; further: potency means the concentration at half of the fitted maximal effect
Summary of the method: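 Luminescent Caspase-Glo 3/7 read (30min, room temperature) quantified apoptosis induction. Cells were wild-type CHO-K1, treated with compound for 17hr at 37 C and 5% CO2.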

[17] = molecular target: Progesterone receptor (Homo sapiens) (UniProt P06401); test: qHTS assay to identify small molecule agonists of the progesterone receptor (PR) signaling pathway (AID 1346784; calls by dose curve; further: nearly all actives have a fitted effect of over 30% in size)
Summary of the method: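 PR-UAS-bla HEK 293T cells carrying a UAS-driven beta-lactamase reporter were seeded in medium with 2% charcoal-stripped FBS, preincubated 6 hr at 37C, then exposed to compounds in DMSO for 16 hr; agonism was read by LiveBLAzer B/G FRET fluorescence.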

[18] = molecular target: Nuclear receptor subfamily 1 group I member 2 (Rattus norvegicus) (UniProt Q9R1A7); test: Rat pregnane X receptor (rPXR) activation by small molecules, qHTS assay (AID 1346983); settings: rPXR luciferase reporter cells, One-Glo luminescence, 24 h; max activation: hits give high values; further: nearly all actives have a fitted effect of over 20% in size
Summary of the method: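 Luminescent readout (One-Glo luciferase, 30 min room temperature) followed 24 hr compound treatment at 37 C of rPXR cells plated 2,000 per well and preincubated 5hr; qHTS format with compounds delivered in DMSO.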

[19] = molecular target: Nuclear receptor subfamily 1 group I member 2 (Homo sapiens) (UniProt O75469); test: Human pregnane X receptor (PXR) activation by small molecules, qHTS assay (AID 1346985); further: nearly all actives have a fitted effect of over 40% in size
Summary of the method: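 DPX-2 cells (HepG2 co-transfected with a PXR response element and a CYP3A4-promoter luciferase construct) were seeded at 2,000 per well, rested 5 hr at 37C, then exposed to DMSO-dissolved compounds for 24 hr. Activation was read as luciferase luminescence.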
On the % scale 0 is the no-effect control and ±100 the full control effect.

Sequence of Nuclear receptor subfamily 1 group I member 2 (Homo sapiens) (O75469 whole entry, looked up): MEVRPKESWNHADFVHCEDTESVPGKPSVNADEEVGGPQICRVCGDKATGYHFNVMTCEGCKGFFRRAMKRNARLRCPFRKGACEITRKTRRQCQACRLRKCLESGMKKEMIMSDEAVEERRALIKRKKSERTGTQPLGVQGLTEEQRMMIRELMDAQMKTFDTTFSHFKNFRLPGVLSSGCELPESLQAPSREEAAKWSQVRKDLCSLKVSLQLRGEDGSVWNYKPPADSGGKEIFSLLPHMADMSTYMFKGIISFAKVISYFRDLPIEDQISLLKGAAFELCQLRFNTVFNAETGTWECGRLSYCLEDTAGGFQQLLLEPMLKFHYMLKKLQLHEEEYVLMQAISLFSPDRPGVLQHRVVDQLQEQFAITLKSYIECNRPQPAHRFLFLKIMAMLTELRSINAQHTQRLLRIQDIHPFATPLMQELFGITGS
Sequence of Cytochrome P450 2D6 (Homo sapiens) (P10635 whole entry, looked up): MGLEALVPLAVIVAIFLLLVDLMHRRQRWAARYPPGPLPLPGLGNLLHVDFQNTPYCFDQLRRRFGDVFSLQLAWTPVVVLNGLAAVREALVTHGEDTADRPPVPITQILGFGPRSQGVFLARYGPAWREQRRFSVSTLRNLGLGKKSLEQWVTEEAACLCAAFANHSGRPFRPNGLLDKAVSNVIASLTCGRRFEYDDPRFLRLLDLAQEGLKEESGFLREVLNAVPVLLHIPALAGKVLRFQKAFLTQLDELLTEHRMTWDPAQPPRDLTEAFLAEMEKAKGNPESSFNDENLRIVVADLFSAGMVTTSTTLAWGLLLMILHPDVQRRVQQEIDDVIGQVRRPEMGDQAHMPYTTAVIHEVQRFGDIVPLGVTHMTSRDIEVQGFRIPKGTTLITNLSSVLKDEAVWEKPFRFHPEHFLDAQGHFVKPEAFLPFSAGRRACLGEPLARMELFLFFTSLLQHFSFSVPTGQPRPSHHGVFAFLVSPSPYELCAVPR
Sequence of Progesterone receptor (Homo sapiens) (P06401 whole entry, looked up): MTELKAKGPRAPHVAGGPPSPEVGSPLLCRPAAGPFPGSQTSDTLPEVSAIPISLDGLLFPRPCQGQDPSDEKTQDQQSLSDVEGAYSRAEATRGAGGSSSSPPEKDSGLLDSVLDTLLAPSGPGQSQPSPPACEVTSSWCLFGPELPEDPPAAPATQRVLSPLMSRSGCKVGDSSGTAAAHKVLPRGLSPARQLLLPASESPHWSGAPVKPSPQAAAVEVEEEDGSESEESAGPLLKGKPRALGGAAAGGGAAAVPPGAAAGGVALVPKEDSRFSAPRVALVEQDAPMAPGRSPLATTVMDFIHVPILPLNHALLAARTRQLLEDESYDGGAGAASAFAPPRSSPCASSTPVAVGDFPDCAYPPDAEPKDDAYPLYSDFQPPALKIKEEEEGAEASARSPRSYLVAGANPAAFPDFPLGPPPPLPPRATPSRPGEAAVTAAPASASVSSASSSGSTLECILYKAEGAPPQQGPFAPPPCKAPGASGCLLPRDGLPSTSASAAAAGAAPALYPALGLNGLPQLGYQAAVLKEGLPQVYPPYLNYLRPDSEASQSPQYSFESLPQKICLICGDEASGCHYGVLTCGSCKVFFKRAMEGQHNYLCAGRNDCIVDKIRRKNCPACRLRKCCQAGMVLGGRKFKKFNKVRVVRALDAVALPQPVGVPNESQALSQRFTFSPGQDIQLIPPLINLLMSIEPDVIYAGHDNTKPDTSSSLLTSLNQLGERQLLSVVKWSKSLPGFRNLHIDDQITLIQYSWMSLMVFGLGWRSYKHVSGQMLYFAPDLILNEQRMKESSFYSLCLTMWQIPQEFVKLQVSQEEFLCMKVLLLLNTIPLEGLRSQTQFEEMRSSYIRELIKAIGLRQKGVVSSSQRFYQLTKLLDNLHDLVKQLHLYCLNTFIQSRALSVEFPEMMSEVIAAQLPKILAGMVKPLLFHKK
Sequence of Thyrotropin-releasing hormone receptor (Homo sapiens) (P34981 whole entry, looked up): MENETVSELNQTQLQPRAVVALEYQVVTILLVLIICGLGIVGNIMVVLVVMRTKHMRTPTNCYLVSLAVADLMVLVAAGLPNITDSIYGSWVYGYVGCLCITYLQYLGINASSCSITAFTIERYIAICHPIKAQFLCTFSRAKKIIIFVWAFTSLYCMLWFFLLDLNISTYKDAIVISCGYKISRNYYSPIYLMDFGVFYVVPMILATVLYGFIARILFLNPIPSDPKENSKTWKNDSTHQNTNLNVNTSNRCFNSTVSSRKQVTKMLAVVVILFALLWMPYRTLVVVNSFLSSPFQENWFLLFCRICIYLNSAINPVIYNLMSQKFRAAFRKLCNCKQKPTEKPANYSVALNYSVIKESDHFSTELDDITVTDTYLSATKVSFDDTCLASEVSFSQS
Sequence of Nuclear receptor subfamily 1 group I member 2 (Rattus norvegicus) (Q9R1A7 whole entry, looked up): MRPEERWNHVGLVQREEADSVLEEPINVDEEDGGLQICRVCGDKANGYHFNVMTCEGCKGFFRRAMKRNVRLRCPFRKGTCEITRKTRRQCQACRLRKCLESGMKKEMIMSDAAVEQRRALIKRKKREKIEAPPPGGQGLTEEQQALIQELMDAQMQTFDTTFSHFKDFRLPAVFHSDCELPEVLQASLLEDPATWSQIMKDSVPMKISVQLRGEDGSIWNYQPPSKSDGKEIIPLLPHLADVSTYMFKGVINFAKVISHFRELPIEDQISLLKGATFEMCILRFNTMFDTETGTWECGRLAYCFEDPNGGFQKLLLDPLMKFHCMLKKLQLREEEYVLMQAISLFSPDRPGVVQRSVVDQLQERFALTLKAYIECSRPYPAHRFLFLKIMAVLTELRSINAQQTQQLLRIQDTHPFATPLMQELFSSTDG

O=C1CCCc2c1cc1ccc3cccc4ccc2c1c34
inactive: Potency [1] | Potency [3] | Potency [4] | Potency [5] | Potency [6] | Potency [7] | Potency [8] | Potency [9] | Potency [10] | Potency [11] | Potency [13]
active: Potency [2] 3.48 µM | Potency [12] 17.4 µM

CS(=O)(=O)CCNCc1ccc(-c2ccc3ncnc(Nc4ccc(OCc5cccc(F)c5)c(Cl)c4)c3c2)o1
inactive: Potency [1] | Potency [4] | Potency [5] | Potency [6] | Potency [7]
active: Potency [2] 7.5 µM | Potency [3] 18.8 µM | Potency [14] 15 µM | Potency [8] 26.6 µM | Potency [9] 33.5 µM | Potency [10] 23.7 µM | Potency [11] 29.8 µM

CCCC/C=C/CCCCO
inactive: Potency [1] | Potency [2] | Potency [3] | Potency [14] | Potency [4] | Potency [15] | Potency [6] | Potency [8] | Potency [9] | Potency [10] | Potency [11] | Potency [12] | Potency [13]

C=CC(=O)OCC(CO)(COCC(COC(=O)C=C)(COC(=O)C=C)COC(=O)C=C)COC(=O)C=C
active: Potency [1] 10.7 µM | Potency [2] 6.04 µM | Potency [3] 15.2 µM | Potency [14] 15.2 µM | Potency [4] 48.4 µM | Potency [5] 21.6 µM | Potency [8] 3.03 µM | Potency [9] 6.04 µM | Potency [10] 0.76 µM | Potency [16] 0.48 µM | Potency [11] 3.81 µM | Potency [12] 1.91 µM | Potency [13] 15.7 µM
inactive: Potency [15]

Oc1cc2ccccc2c2ccccc12
active: Potency [1] 13.7 µM | Potency [2] 6.11 µM | Potency [3] 6.86 µM | Potency [14] 12.2 µM | Potency [4] 11 µM | Potency [8] 13.7 µM | Potency [10] 15.4 µM | Potency [11] 13.7 µM | Potency [13] 2.24 µM
inactive: Potency [6] | Potency [7] | Potency [9] | Potency [16] | Potency [12]

CC(C)(C)c1ccc(C(=O)CCCN2CCC(OC(c3ccccc3)c3ccccc3)CC2)cc1
active: Potency [4] 21.3 µM | Potency [5] 23.9 µM | Potency [8] 21.1 µM | Potency [9] 29.8 µM | Potency [10] 18.8 µM | Potency [16] 21.1 µM | Potency [11] 29.8 µM
inactive: Potency [1] | Potency [17] | max activation [18] -2.11%

CCC(C)Nc1ccc(NC(C)CC)cc1 (centres undefined)
inactive: Potency [6] | Potency [7] | Potency [9] | Potency [16]
active: Potency [1] 17.6 µM | Potency [2] 55.5 µM | Potency [4] 25 µM | Potency [5] 39.7 µM | Potency [8] 12.4 µM | Potency [10] 17.6 µM | Potency [11] 27.8 µM | Potency [13] 2.88 µM

Fc1ccc(C(c2ccc(F)cc2)N2CCN(C/C=C/c3ccccc3)CC2)cc1
active: Potency [2] 23.7 µM | Potency [8] 29.8 µM | Potency [10] 33.5 µM
inactive: Potency [1] | Potency [15] | Potency [16]

Cc1cc(CCN2CCN(c3nsc4ccccc34)CC2)cc2c1NC(=O)CC2(C)C
inactive: Potency [9] | Potency [16]
active: Potency [1] 48.6 µM | Potency [2] 19.3 µM | Potency [3] 30.6 µM | Potency [14] 27.3 µM | Potency [4] 54.9 µM | Potency [8] 27.3 µM | Potency [10] 24.3 µM | Potency [11] 61.1 µM | Potency [12] 19.3 µM

O=S1(=O)CC(Cl)(Cl)C(Cl)(Cl)C1
active: Potency [1] 27.3 µM | Potency [2] 6.86 µM | Potency [3] 13.7 µM | Potency [14] 12.2 µM | Potency [8] 2.73 µM | Potency [10] 0.686 µM | Potency [16] 0.486 µM | Potency [11] 17.2 µM | Potency [12] 0.545 µM
inactive: Potency [6] | Potency [7] | Potency [9] | Potency [13]

CN(C)C(=O)C1(N2CCCCC2)CCN(CC[C@@]2(c3ccc(Cl)c(Cl)c3)CN(C(=O)c3ccccc3)CCO2)CC1
inactive: Potency [15]
active: Potency [1] 57.1 µM | Potency [2] 50.9 µM | Potency [14] 20.3 µM | Potency [8] 25.5 µM | Potency [9] 45.4 µM | Potency [10] 28.6 µM | Potency [16] 57.1 µM | Potency [11] 50.9 µM | Potency [12] 20.3 µM | Potency [13] 6.63 µM

C/C(=C(/OCCOc1ccc(Cl)cc1)c1ccc(Cl)cc1Cl)n1ccnc1
active: Potency [2] 8.41 µM | Potency [3] 13.3 µM | Potency [14] 16.8 µM | Potency [12] 10.6 µM | Potency [13] 1.55 µM
inactive: Potency [1] | Potency [4] | Potency [5] | Potency [15] | Potency [9] | Potency [16] | Potency [11]

CCN1/C(=C/C=C/c2sc3ccccc3[n+]2CC)Sc2ccccc21
active: Potency [1] 6.51 µM | Potency [2] 11.6 µM | Potency [5] 4.65 µM | Potency [8] 5.17 µM | Potency [10] 1.46 µM | Potency [11] 10.3 µM | Potency [13] 12 µM
inactive: activity, negative = inhibition [6] -4.16% [at 10.5 µM] | caspase activation [9] -8.48% [at 19 µM] | caspase-3/7 activation [16] 0.607% [at 19 µM] | activation [12] 29.7% [at 19 µM] | max activation [18] -26.5% | Potency [19]

CC1(C)CCC(C)(C)c2cc(C(=O)Nc3ccc(C(=O)O)cc3)ccc21
inactive: Potency [1] | Potency [17] | Potency [4] | Potency [5] | Potency [6] | Potency [7] | Potency [8] | Potency [12] | Potency [13]
active: Potency [10] 48.6 µM
